From PubChem BioAssay
Activity calls are given as the source filed them.

Assays:
[1] = test system: Human papillomavirus type 1a protein E7 (residues 44-93); assay: HPV1a E7 fragment binders on microarrays, primary screen, biochemical, small-molecule microarray, residues 44-93, 635 nm fluorescence (AID 1108); settings: small-molecule microarray binding, fluorescence 635 nm; higher = more signal;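 also: E7 fragment applied at 1 µg/mL in TBST for 1 h at 4 C; score combines spot fluorescence with its signal to noise ratio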
[2] = modulators of HCV replicon luciferase signal, primary screen, HCV replication inhibitor project, Huh7 cells, luciferase reporter (AID 1109); settings: 48 h, higher = more signal;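 also: huh7 hepatoma cells harbouring a luciferase neomycin HCV replicon reporter; luciferase luminescence as measure of HCV replicon replication; test concentration not given here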
[3] = molecular target: Left-right determination factor 2 (Homo sapiens) (UniProt O00292); assay: LEFTY2 binders on small-molecule microarrays, primary screen, biochemical, small-molecule microarray, 635 nm fluorescence scan (AID 1110); settings: LEFTY2 binding, higher = more signal
Left-right determination factor 2 (Homo sapiens), sequence (O00292 whole entry, looked up): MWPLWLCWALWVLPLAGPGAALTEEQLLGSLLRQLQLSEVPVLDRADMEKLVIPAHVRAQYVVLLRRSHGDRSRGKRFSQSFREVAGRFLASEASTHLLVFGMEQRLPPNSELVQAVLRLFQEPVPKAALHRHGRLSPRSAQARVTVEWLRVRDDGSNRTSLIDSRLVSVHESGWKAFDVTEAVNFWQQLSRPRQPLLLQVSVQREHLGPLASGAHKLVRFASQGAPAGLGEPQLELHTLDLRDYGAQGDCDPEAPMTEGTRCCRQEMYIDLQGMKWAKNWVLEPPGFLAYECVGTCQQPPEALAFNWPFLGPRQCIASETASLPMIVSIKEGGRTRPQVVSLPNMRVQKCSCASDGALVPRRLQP

[4] = molecular target: Calmodulin-1 (Homo sapiens) (UniProt P0DP23); assay: CALM1 binders on microarrays, EGTA buffer, profiling panel, biochemical, small-molecule microarray, Cy5-labelled CALM1 (AID 1111); settings: Cy5-CALM1 binding fluorescence, higher = more signal;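 also: labelled calmodulin applied in Tris saline Tween buffer holding calcium plus EGTA and DTT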
[5] = molecular target: Calmodulin-1 (Homo sapiens) (UniProt P0DP23); assay: calcium-bound CALM1 binders on microarrays, profiling panel, artefact control for SMM control-protein annotation, biochemical, small-molecule microarray, Cy5-labelled CALM1, plus calcium (AID 1112); settings: Cy5-CALM1 binding fluorescence, higher = more signal;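 also: score merges spot fluorescence with signal to noise from triplicate slides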
[6] = small-molecule microarray binders of probe aWnt5a, primary screen, biochemical, biotinylated probe, 635/667 nm fluorescence (AID 1113); settings: higher = more signal;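 also: score merges 667 nm fluorescence intensity with signal-to-noise per printed feature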
[7] = small-molecule microarray binders of probe aShh, primary screen, biochemical, biotinylated probe, 635/667 nm fluorescence (AID 1114); settings: higher = more signal;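 also: probe is biotin-labelled aShh protein from a stem cell growth factor screen; measures binding of labelled protein to compounds printed on the slide; score merges feature fluorescence at 667 nm with signal-to-noise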
[8] = small-molecule microarray binders of probe aNog, primary screen, biochemical, biotinylated probe, 635/667 nm fluorescence (AID 1115); settings: higher = more signal;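 also: probe is biotinylated aNog protein used at 0.15 µg/mL for 1 h at 4 C; z-score combines 667 nm fluorescence of each spot with its signal to noise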
[9] = molecular target: Torsin-1A-interacting protein 1 (Homo sapiens) (UniProt Q5JTV8); assay: LAP1 binders from COS7 cell lysate, primary screen, small-molecule microarray, 635/667 nm fluorescence (AID 1116); settings: COS7-hLAP1 lysate binding, 635 nm fluorescence, higher = more signal
Torsin-1A-interacting protein 1 (Homo sapiens), sequence (Q5JTV8 whole entry, looked up): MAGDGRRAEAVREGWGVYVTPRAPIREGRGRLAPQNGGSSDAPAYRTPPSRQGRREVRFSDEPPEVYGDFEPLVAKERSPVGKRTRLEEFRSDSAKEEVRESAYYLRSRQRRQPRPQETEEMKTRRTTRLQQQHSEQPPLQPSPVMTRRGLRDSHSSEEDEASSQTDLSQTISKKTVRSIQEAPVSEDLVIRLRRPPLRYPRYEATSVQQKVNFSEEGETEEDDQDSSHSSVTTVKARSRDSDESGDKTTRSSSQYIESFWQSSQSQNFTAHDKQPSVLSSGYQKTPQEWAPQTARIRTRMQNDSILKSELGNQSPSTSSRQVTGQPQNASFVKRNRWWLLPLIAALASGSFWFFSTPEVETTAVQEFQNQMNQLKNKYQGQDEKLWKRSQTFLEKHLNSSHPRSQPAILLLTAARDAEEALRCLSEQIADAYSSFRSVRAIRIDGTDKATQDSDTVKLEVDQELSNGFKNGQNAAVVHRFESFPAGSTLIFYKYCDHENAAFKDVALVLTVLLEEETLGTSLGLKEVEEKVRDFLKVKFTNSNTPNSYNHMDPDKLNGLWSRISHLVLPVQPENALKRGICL

[10] = molecular target: Alpha-bungarotoxin (Bungarus multicinctus) (UniProt P60615); assay: alpha-bungarotoxin binders on microarray, profiling panel, artefact control for SMM control protein annotation, biochemical, small-molecule microarray, Alexa647 label, 635/667 nm fluorescence (AID 1117); settings: alpha-BTX-A647 binding fluorescence, higher = more signal
Alpha-bungarotoxin (Bungarus multicinctus), sequence (P60615 whole entry, looked up): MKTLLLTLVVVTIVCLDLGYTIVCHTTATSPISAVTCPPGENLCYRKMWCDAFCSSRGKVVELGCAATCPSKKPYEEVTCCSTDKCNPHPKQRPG

Albumin (Bos taurus) = Albumin (Bos taurus) (UniProt P02769); assay: bovine serum albumin binders on microarray, profiling panel, artefact control for SMM control protein annotation, biochemical, small-molecule microarray, Alexa647 label, 635/667 nm fluorescence (AID 1118); settings: BSA-A647 binding, fluorescence 635 nm, higher = more signal;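 also: score merges 667 nm emission intensity and signal-to-noise per printed compound spot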
Albumin (Bos taurus), sequence (P02769 whole entry, looked up): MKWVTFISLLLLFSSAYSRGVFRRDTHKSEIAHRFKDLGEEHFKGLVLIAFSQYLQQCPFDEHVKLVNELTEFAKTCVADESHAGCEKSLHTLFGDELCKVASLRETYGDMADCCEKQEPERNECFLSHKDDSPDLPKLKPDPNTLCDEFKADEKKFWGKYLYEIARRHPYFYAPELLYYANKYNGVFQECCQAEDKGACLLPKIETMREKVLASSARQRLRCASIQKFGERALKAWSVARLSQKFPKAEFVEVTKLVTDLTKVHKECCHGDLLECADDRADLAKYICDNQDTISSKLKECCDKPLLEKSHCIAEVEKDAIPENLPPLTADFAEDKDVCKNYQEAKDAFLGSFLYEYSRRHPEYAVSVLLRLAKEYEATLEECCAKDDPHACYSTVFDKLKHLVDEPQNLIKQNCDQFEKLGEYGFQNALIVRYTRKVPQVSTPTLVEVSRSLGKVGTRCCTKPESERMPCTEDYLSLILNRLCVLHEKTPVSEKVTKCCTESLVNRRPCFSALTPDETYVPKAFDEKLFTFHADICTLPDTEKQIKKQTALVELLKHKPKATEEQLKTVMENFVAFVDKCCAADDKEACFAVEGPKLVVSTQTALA

[11] = small-molecule microarray binders of probe aXIP, primary screen, biochemical, NeuroSMM set, 635/667 nm fluorescence (AID 1119); settings: higher = more signal, called active from +8 up or from −8 down;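 also: probe is the protein aXip251-270 applied at 1 µg/mL to compound-printed slides; binding of probe to printed compounds measured as 667 nm fluorescence plus signal to noise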
[12] = small-molecule binders of probe aNOTCH3, primary screen, biochemical, small-molecule microarray, 635/667 nm fluorescence (AID 1120); settings: higher = more signal;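 also: probe is a biotin-tagged antibody raised against NOTCH3 rather than NOTCH3 protein; score merges spot fluorescence near 667 nm with spot signal to noise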
[13] = small-molecule binders of probe aNOTCH2, primary screen, biochemical, small-molecule microarray, 635/667 nm fluorescence (AID 1121); settings: higher = more signal;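 also: score merges feature fluorescence read at 667 nm with its signal to noise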
[14] = molecular target: Carbonic anhydrase 2 (Homo sapiens) (UniProt P00918); assay: CAII small-molecule binders, profiling panel, biochemical, small-molecule microarray, Alexa647-labelled CAII (AID 1122); settings: CAII-A647 binding fluorescence, higher = more signal
[15] = COS7 lysate on small-molecule microarray, probe aHis, 635 nm (AID 1123); settings: COS7 cell lysate, fluorescence, higher = more signal;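 also: z-score combines 667nm fluorescence intensity with signal-to-noise per printed compound spot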
[16] = compound binding in COS7 lysate, probe aLAP1, primary screen, cell lysate, small-molecule microarray (AID 1124); settings: probe aLAP1, fluorescence, higher = more signal;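 also: lysate comes from COS7 cells expressing LAP1 and is applied at 0.3 µg/mL; score merges spot fluorescence near 667 nm with signal-to-noise over triplicate slides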
Sam68 (KHDRBS1) = assay: Sam68 small-molecule binders, primary screen, biochemical, small-molecule microarray, 635 nm fluorescence (AID 1125); settings: small-molecule microarray binding, higher = more signal;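 also: score merges 667 nm channel intensity with signal to noise over triplicate slides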
[17] = test system: Chordin-like protein 2 (CHRDL2); assay: CHRDL2 small-molecule binders, primary screen, biochemical, small-molecule microarray, 635 nm fluorescence (AID 1126); settings: small-molecule microarray binding, fluorescence 635 nm; higher = more signal;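 also: printed compound slides probed with Chrdl2 protein at 4 µg/mL for 1 h at 4 C; score merges 667 nm emission intensity with signal to noise over three replicate slides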
[18] = molecular target: Concanavalin-A (Canavalia ensiformis) (UniProt P02866); assay: ConA small-molecule binders, primary screen, artefact control for SMM control protein annotation, biochemical, small-molecule microarray, Alexa647 label, 635 nm (AID 1127); settings: ConA-A647 binding fluorescence, higher = more signal;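 also: z combines 667 nm emission intensity with signal-to-noise across three replicate slides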
Concanavalin-A (Canavalia ensiformis), sequence (P02866 whole entry, looked up): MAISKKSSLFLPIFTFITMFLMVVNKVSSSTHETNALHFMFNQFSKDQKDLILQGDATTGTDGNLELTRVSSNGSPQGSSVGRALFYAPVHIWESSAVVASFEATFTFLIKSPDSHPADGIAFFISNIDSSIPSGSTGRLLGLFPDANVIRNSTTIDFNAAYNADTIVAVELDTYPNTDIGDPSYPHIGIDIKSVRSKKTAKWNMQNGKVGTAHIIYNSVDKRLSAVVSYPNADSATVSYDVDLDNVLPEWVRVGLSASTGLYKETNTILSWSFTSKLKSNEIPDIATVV

Row | SMILES | composite z-score [1] | z-score [2] | composite z-score [3] | composite z-score [4] | composite z-score [5] | composite z-score [6] | composite z-score [7] | composite z-score [8] | composite z-score [9] | composite z-score [10] | composite z-score (Albumin (Bos taurus)) | composite Z-score [11] | composite z-score [12] | composite z-score [13] | composite z-score [14] | composite z-score [15] | composite z-score [16] | composite z-score (Sam68 (KHDRBS1)) | composite z-score [17] | composite z-score [18]
1 | C=C(COC)/C(=C/C[C@@H](OC(C)=O)c1ccccc1OCCO)c1cnc2ccccc2c1 | 1.17 | -1.95 | 0.248 | 0.35 | -0.716 | -0.1 | 0.0796 | 0.329 | 1.73 | 1.56 | -0.209 | 0.72 (inactive) | 0.199 | -0.084 | 0.776 | 1.09 | 0.542 | 1.17 | 0.765 | 0.995
2 | C=C(COC)C(=O)CC[C@H](OC(=O)c1cccnc1)c1ccc(OCCO)cc1 | 1.27 | -0.345 | 0.65 | -0.395 | -1.33 | -0.176 | -0.379 | -0.0762 | 2.53 | 0.994 | -0.286 | 0.509 (inactive) | 0.201 | -0.128 | 0.665 | 0.709 | 1.53 | 1.14 | 0.563 | 0.293
3 | O=C1C2C=CC(C(O)c3ccc([N+](=O)[O-])cc3)N(Nc3ccccc3F)C2C(=O)N1c1ccccc1 (stereo not given) | 0.395 | -0.288 | -0.303 | 0.865 | 0.378 | 0.0919 | 0.0442 | 1.01 | 1.55 | 1.06 | 1.04 | 0.0431 (inactive) | -0.124 | 0.0323 | 0.703 | -0.309 | 1.06 | 0.808 | -0.445 | 0.886
4 | COc1ccc([Si](C)(C)[C@H]2[C@H](CC(=O)N3CCC[C@H]3CO)O[C@@]3(C(=O)N(Cc4ccc(N5CCCCC5=O)cc4)c4ccccc43)[C@@H]2C)cc1 | 1.4 | -1.46 | 0.721 | 0.441 | -0.393 | -0.0239 | 0.0639 | 1.32 | 1.15 | 1.62 | 0.664 | -0.765 (inactive) | 0.212 | -0.108 | 0.292 | 1.27 | 0.0516 | 1.3 | 0.824 | 1.18
5 | O=C1O[C@@H](c2ccccc2)[C@@H](c2ccccc2)N2[C@@H](c3ccc(OCCO)cc3)[C@]3(C(=O)Nc4ccc(C#CCCO)cc43)[C@@H](C(=O)O)[C@H]12 | 1.08 | -0.22 | 0.687 | 2.03 | 0.408 | 0.663 | 0.582 | 2.45 | 1.99 | 1.95 | 0.559 | 0.919 (inactive) | 0.955 | 0.516 | 0.746 | 2.2 | 0.636 | 1.28 | 1.02 | 1.15
